Bioassay records: PubChem BioAssay, Johns Hopkins Ion Channel Center
Sampled rows, rich in hits. Any-hit rate of the full collection: about 1.6%.
KCNQ2 block – blocks the rat KCNQ2 potassium channel; 310,000 tested, 1.1% active; O88943; B-score at 10 µM; CHO-K1 KCNQ2, FluxOR thallium flux, 20 min; active compounds read low;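 active = fluorescence ratio B-score at most minus 3 library SDs, with starting brightness B-score within 2 library SDs, cut at about -5.5 in these data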
KCNQ2 pot – KCNQ2 (rat) channel potentiation | O88943 | 310,000 tested, 0.54% active | AID 2239 | CHO-K1 KCNQ2, FluxOR thallium flux fluorescence; active compounds read high | B-score at 10 µM;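 active = fluorescence ratio B-score at least 3 SD of library B-scores, with initial fluorescence B-score within 3 of them, cut at about 5.3 in these data; same plate scores as AID 2156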;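 note: B-score of peak minus minimum over baseline fluorescence ratio after K+ and Tl+ stimulus; positive B-score means potentiation of KCNQ2 with more thallium influx and brighter signal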
An asterisk follows results filed as active; i = inactive; · = no result shown.

SMILES	KCNQ2 block	KCNQ2 pot
Cc1ccc(-c2cc(C(=O)NCc3ccco3)c3ccccc3n2)o1	i	·
Cc1[nH]n2c(=O)cc(-c3ccc([N+](=O)[O-])cc3)nc2c1-c1ccccc1	i	·
CCn1nc(C(=O)OCC(=O)NC(C)C)c2ccccc2c1=O	i	·
O=C(Cn1c(=O)n(Cc2ccco2)c(=O)c2c3c(sc21)CCCCC3)Nc1ccccc1	i	·
CCCCCN1CC(=O)N2Cc3[nH]c4ccccc4c3C[C@H]2C1=O	i	·
CCN(C)Cc1c(C(=O)N2CCc3ccccc3C2)nc2ccc(Cl)cn12	i	·
COc1cc(OC)cc(C(=O)NCCCCc2ccccc2)c1	-8.2*	-8.2
CS(=O)(=O)c1ccc(N2CCN(c3ccccn3)CC2)c([N+](=O)[O-])c1	i	·
COc1ccccc1C(=O)NC(=O)COC(=O)CCS(=O)(=O)c1ccc(C)cc1	i	0.33
CC1(C)CC(c2nc(-c3ccc(Cl)cc3)cs2)CCS1 (centres undefined)	-6.4*	-6.4
S=C1NC2=C(CCC/C2=C\c2ccccc2)C(c2ccccc2)N1 (centres undefined)	i	0.15
CCOC(=O)C1(Cc2ccccc2)CCCN(Cc2ccc(OCCO)cc2)C1 (centres undefined)	i	0.09
C(=C1/CCCC2=C1Nc1ncnn1C2c1ccccc1)/c1ccccc1 (centres undefined)	-6.5*	-6.5
Cc1cccc(C)c1NC(=O)CNC(=O)c1ccncc1	i	·
Cc1cc2c(cc1S(=O)(=O)N(C)c1ccccc1)n(C)c(=O)n2C	i	0.79
CCOC(=O)C1(Cc2ccccc2Cl)CCN(C(=O)CCn2ccnc2C)CC1	i	0.97
O=C(NCC(c1ccco1)N1CCOCC1)c1cccc(Cl)c1 (centres undefined)	i	1.1
COCCN(C(=O)COC(=O)CCSc1ccc(F)cc1)c1c(N)n(Cc2ccccc2)c(=O)[nH]c1=O	i	0.59
CC1=NN(c2ccccc2)C(=O)/C1=C/c1ccc(-c2ccc(C)c(C(=O)O)c2)o1	i	6.8*
Nc1cc(N)nc(SCC(=O)Nc2ccccc2N2CCOCC2)n1	i	1.1
O=C(COc1ccccc1F)N1CCCc2ccccc21	i	0.68
O=C1c2ccccc2C(Nc2ccc(Cl)cn2)N1Cc1ccccc1 (centres undefined)	-6.5*	-6.5
O=C(COc1ccccc1)NC(=S)N1CCc2ccccc21	i	10*
CCc1nc2sc3c(c2c(=S)[nH]1)CC(C)(C)OC3	i	1.3
CCC(CC)C(=O)N1c2ccc(F)cc2CCC1C (centres undefined)	i	·
SMILES	KCNQ2 block	KCNQ2 pot
COC(=O)/C=C/c1ccc2c(c1)OCO2	i	1.8
Cc1ccc(C(=O)NCCNC(=O)c2ccccn2)cc1	i	0.19
CCN(c1ccccc1)S(=O)(=O)c1cc(C(=O)Nc2cccc(Cl)c2)ccc1F	-8.1*	-8.1
CCN(CC)CC(=O)N1c2ccccc2Sc2ccccc21	i	0.08
CC(C)(Oc1ccc(Cl)cc1)C(=O)O	i	0.32
CCCCN(C(=O)C(C)Oc1cccc(Cl)c1)c1c(N)n(CCC)c(=O)[nH]c1=O (centres undefined)	i	1.9
CCn1c(SCC(=O)NC(=O)NCc2ccco2)nc2sc(C)c(C)c2c1=O	i	6*
CCN(CC(=O)Nc1cc(S(=O)(=O)N2CCCCC2)ccc1C)Cc1ccccc1	i	·
CC(C)[C@H]1CN=C2N(CCNC(=O)CCC3CCCCC3)[C@H](Cc3ccc(O)cc3)CN21	i	·
Cc1ccc(C)c(C(C)NC(=S)NC2CCCCC2)c1 (centres undefined)	i	0.26
Cc1csc(=O)n1CCC(=O)OCC(=O)Nc1ccc(Cl)cn1	i	0.4
CCn1c(O)c(N=Nc2ccc(Cl)c(C(=O)O)c2)c2ccccc21	i	2.8
COc1ccc(C(=O)NC2CCCc3ccccc32)c(OC)c1OC (centres undefined)	i	·
Cc1nc2c(c(=O)n1CCC1=CCCCC1)c1nc3ccccc3nc1n2/N=C/c1ccco1	-7.7*	-7.7
Cc1ccc(-n2c(SCC(=O)Nc3ccc4c5c(cccc35)CC4)nc(O)cc2=O)cc1	i	2.3
Cc1cc2nnc(SCC(=O)NCc3ccco3)n2c2ccccc12	i	8.7*
CCOC(=O)c1c(S(=O)(=O)NCC(C)c2ccccc2)c(C)n(C)c1C (centres undefined)	i	·
CC(C)c1nnc(NC(=O)CC23CC4CC(CC(C4)C2)C3)s1	i	·
CCOC(=O)Cc1csc(NC(=S)NC(=O)CC(C)C)n1	i	·
COc1ccc(CN(CCC(c2ccc(F)cc2)C2CCOC(C)(C)C2)C(=O)c2ccco2)cc1 (centres undefined)	-5.8*	-5.8
C[C@@H](C(=O)NCC1CC1)[C@@H]1C[C@@]1(C)[C@@H](NC(=O)OCc1ccccc1)c1ccccc1	i	·
Cc1nnc2c(SC(C)C)nc3ccccc3n12	i	0.35
Cc1nc2ccc([N+](=O)[O-])cc2[nH]1	i	0.64
CCN=C(NCC)SC1CC(=O)N(c2cccc(OCC)c2)C1=O (centres undefined)	-6.2*	-6.2
Cc1ccc(C)c(N2CCN(S(=O)(=O)c3c(C)[nH]c(C)c3C(=O)N3CCCCC3)CC2)c1	-6.7*	-6.7
SMILES	KCNQ2 block	KCNQ2 pot
COc1ccccc1OCCNC(=O)Cc1ccc(Cl)c(Cl)c1	i	4.4
CCc1ccc(Nc2n[n+](-c3ccccc3)c(-c3c(Cl)cccc3Cl)s2)cc1	i	·
O=C1CC(O)(C(F)F)Oc2ccc3ccccc3c21 (centres undefined)	i	0.79
CC1(OC(=O)CCc2ccccc2)C(=O)C=C2C=C(c3ccc(C#N)cc3)N(CCc3c[nH]c4ccccc34)C=C2C1=O (centres undefined)	i	0.37
CC[C@@H](C(=O)[C@@H](C)[C@@H](O)[C@H](C)CCc1ccc(C)c(O)c1C(=O)O)[C@H]1O[C@](CC)([C@H]2CC[C@](O)(CC)[C@H](C)O2)C[C@@H]1C	i	27*
OC(CNCc1ccccc1)COc1ccccc1 (centres undefined)	i	·
O=C(NCc1ccccc1Cl)C1(S(=O)(=O)c2ccc(Cl)cc2)CC1	-5.7*	-5.7
Cc1cc(N/N=C/c2cccc([N+](=O)[O-])c2)nc(-n2nc(C)cc2C)n1	i	1.6
Cc1cccnc1Nc1nc(-c2ccc(O)cc2)cs1	i	·
CCCC(=O)N(C1CC(C)C(C#N)(C#N)C1(C#N)C#N)N(C)C (centres undefined)	i	11*
Clc1ccc(OCCN2CCN(c3ncnc4sccc34)CC2)cc1	-6*	-6
CCCCCc1cc(O)c2c(C)cc(=O)oc2c1	i	0.22
COCC(COS(N)(=O)=O)C(C)C (centres undefined)	i	0.03
Cc1ccc(C(=O)CCS(=O)(=O)c2ccc(F)cc2)cc1	-6.3*	-6.3
C=CCn1c(C)cc(C(=O)CSc2nc3ccccc3[nH]2)c1C	-7.5*	-7.5
O=C(NCCc1ccccc1)c1ccccc1Cl	i	·
COc1ccc(N2C(=O)/C(=C\c3ccco3)N=C2SCC(=O)N(C(C)C)C(C)C)cc1Cl	i	·
COc1ccc(C(CCN2CCCC(C)C2)c2c(OC)cc(OC)c3c(-c4ccccc4)cc(=O)oc23)cc1 (centres undefined)	-6*	-6
O=[N+]([O-])c1cccc(/C=C/c2nc3ccc([N+](=O)[O-])cc3[nH]2)c1	-8.1*	-8.1
COC(=O)c1ccc(OC(=O)CN2C(=O)c3ccccc3C2=O)cc1	i	·
Cc1ccc(C(=O)NC(=S)Nc2ccccc2N2CCOCC2)cc1C	-6.1*	-6.1
Clc1ccc(OCc2cn3ccccc3n2)c2ncccc12	-6.6*	-6.6
